From PubChem
Sa RN4220 lethal = S. aureus RN4220 growth inhibition; OD600, 16 h; inhibition, % (concentration not given with the values); actives 0.33% (n = 330,000); AID 1259311; in the data active = inhibition above about 85%
Sa ugtP lethal = growth inhibition of S. aureus ugtP deletion strain | S. aureus RN4220 ugtP deletion, OD600 growth, 16 h | growth inhibition, % (test concentration not listed) | actives 0.54% (n = 330,000) | AID 1259309; in the data active = growth inhibition above about 68%
PfHsp40 yeast = restores yeast growth despite PfHsp40 toxicity; S. cerevisiae expressing PfHsp40, growth rescue, ATP luminescence; growth rescue, % at 12.5 µM; actives 0.68% (n = 340,000); AID 504582; in the data active = growth rescue above about 28%, passing the limit was not always enough; inconclusive = no clear call, values can overlap the other calls;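 also: yeast W303a lacking pdr1 and pdr3 grown in galactose medium; growth measured after three days at 30 °C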
CCHFV vOTU inh = blocks the CCHF virus ovarian tumor domain protease; actives 0.55% (n = 370,000); inhibition, % at 11.5 µM; CCHFV vOTU protease, Pep-AMC fluorescence; AID 651958; in the data active = inhibition above about 30%
PrP UTR inh = inhibition of PrP 5' UTR reporter expression | actives 0.35% (n = 340,000) | AID 488862 | inhibition, % (no concentration beside the values) | cell-based PrP 5' UTR mRNA reporter, plate reader; in the data active = inhibition above about 52%
PrPC TRFRET = cell surface PrPC inhibition, primary TR-FRET screen | actives 0.43% (n = 370,000) | inhibition, % at 13.8 µM | TR-FRET read-out | AID 720596; in the data active = inhibition above about 24%
PrP 5UTR single = prion 5' UTR mRNA inhibition, cherry-pick retest; shares compounds with PrP UTR inh; cell-based prion protein 5' UTR reporter, plate reader; inhibition, % at 2.5 µM; actives 48% (n = 1,100); in the data active = inhibition above about 54%; inconclusive = no clear call, values can overlap the other calls
A number is an active result; i = inactive; ? = inconclusive; nt = no result given. The list is not random: actives were taken first. Their share in the collection is about 2.1%.

SMILES | Sa RN4220 lethal | Sa ugtP lethal | PfHsp40 yeast | CCHFV vOTU inh | PrP UTR inh | PrPC TRFRET | PrP 5UTR single
O=C(NCc1ccc(F)cc1)Nc1nnc([C@H]2C[C@H](O)[C@@H](CO)O2)s1 | nt | nt | nt | i | nt | i | nt
CC(C)(S)[C@@H](N)C(=O)O | nt | nt | i | i | 64 | i | i
CCOc1ccc(OCc2cccc(C(=O)O)c2)cc1 | i | i | i | i | 92.7 | i | 94.6
COc1ccc2c(c1OC)c(=O)n1c3ccc(OC(C)C(=O)NCCCN4CCOCC4)cc3c3ccnc2c31 (stereo not drawn) | i | i | i | nt | 54 | nt | i
CC(C)c1ccc2oc(-c3cc(N)ccc3O)nc2c1 | i | i | i | i | 63 | i | i
O=C(Nc1ccccc1)c1cnc2n(c1=O)CCS2 | i | i | i | i | 56 | i | i
N#Cc1c(NC(=O)CSc2ncn[nH]2)sc2c1CCCCC2 | i | i | i | i | 74 | i | 77
O=C(CN1C(=O)c2ccccc2S1(=O)=O)c1ccc(OC(F)F)cc1 | i | i | i | nt | 66.6 | nt | 63.8
CC(=O)N(N=C1Sc2ccccc2C1=O)c1ccc(C)cc1C | i | i | nt | nt | nt | nt | nt
CC(=NNC(=S)NCc1ccccc1)c1cccc(Br)c1 | i | i | nt | nt | nt | nt | nt
O=C(CSc1cccc[n+]1[O-])Nc1cc(Cl)ccc1[N+](=O)[O-] | i | i | i | i | i | i | nt
CCN1C(=O)[C@H]2[C@H]3CN=C(SC)N3[C@@](CC)(C(=O)OC)[C@H]2C1=O | i | i | i | i | 66 | i | i
O=C(CNCc1ccco1)Nc1ccc(N2CCCCCC2)cc1 | i | i | i | i | 83 | i | i
CCNC(=O)N1CCN(c2ccc(N3CCN(C(=O)NCC)[C@H](C)C3)c(C)c2)[C@H](C)C1 | nt | nt | nt | i | nt | i | nt
C=CCC(O)c1c(-c2ccccc2)nn(C)c1Cl (stereo not drawn) | i | i | i | i | i | i | nt
Cc1cccc(NC(=O)c2cnc3n(c2=O)CCS3)c1 | i | i | i | i | i | i | nt
CCN1/C(=C/c2cccc[n+]2C)Sc2ccc(OC)cc21 | nt | nt | i | i | i | i | nt
C/C(=N\Nc1nc(N2CCCCC2)nc(N2CCOCC2)n1)c1ccccc1O | nt | nt | i | i | 81 | i | i
O=C(O)c1cccc(COc2ccc(CO)cc2Cl)c1 | i | i | i | i | 93.3 | i | 92.7
N/C(Cc1cccc2ccccc12)=N\OC(=O)c1ccccc1F | i | i | i | i | i | i | nt
C[C@@]12C(=O)N(c3cccc(Cl)c3)C(=O)N1[C@@H]1c3ccccc3OC[C@@H]1[C@H]2c1ccccc1 | nt | nt | i | i | i | i | nt
COC(=O)C1=C(C)N(Cc2ccccc2)C(=NCc2ccc(OC)cc2)NC1c1ccccc1 (stereo not drawn) | i | i | nt | nt | nt | nt | nt
CCc1[nH]nc(C(=O)NN=Cc2ccncc2)c1C | i | i | nt | nt | nt | nt | nt
CC(C)(C)OC(=O)NC(Cc1ccccc1)C(=O)NC(CO)C(O)C1CC1C(=O)N1CCCC1 (stereo not drawn) | i | i | nt | nt | nt | nt | nt
CCOP(=O)(OCC)c1nc(-c2cccc3ccccc23)oc1N1CCCCC1 | i | i | i | i | 71.9 | i | i
SMILES | Sa RN4220 lethal | Sa ugtP lethal | PfHsp40 yeast | CCHFV vOTU inh | PrP UTR inh | PrPC TRFRET | PrP 5UTR single
Cn1nc(C(F)(F)F)c(C=NOC(=O)c2ccccc2)c1Sc1ccc(Cl)cc1 | i | i | nt | nt | nt | nt | nt
CN(C(=O)COC(=O)c1cnc(Cl)c(Cl)c1)C1CCS(=O)(=O)C1 (stereo not drawn) | i | i | i | i | i | i | nt
Cc1ccccc1C(=O)N1CCC(C(=O)N2CCN(c3ncccn3)CC2)CC1 | i | i | i | i | i | i | nt
Cc1c(OC2OC(CO)C(O)C(O)C2O)c(CO)c(OC2OC(CO)C(O)C(O)C2O)c2c1OC(c1ccccc1)CC2O (stereo not drawn) | i | i | nt | nt | nt | nt | nt
CCCN(CC(=O)Nc1ccccc1C)C(=O)C1CCN(S(=O)(=O)c2ccc(C)c(C)c2)CC1 | nt | nt | nt | i | nt | i | nt
CN1C(=O)C(=Cc2ccc(N3CCCCC3)o2)C(=O)N(C)C1=S | nt | nt | i | i | 54.3 | i | i
Clc1ccc(-n2ncc3c(N4CCCCCC4)ncnc32)cc1 | i | i | i | i | 79 | i | 70
C=C(C)C1CC=C(C)C(=NNc2ccccc2[N+](=O)[O-])C1 (stereo not drawn) | i | i | nt | nt | nt | nt | nt
CC(C)N(Cc1cc2ccccc2[nH]c1=O)C(=O)c1cccc([N+](=O)[O-])c1 | i | i | i | i | 68 | i | i
COC(=O)c1c(NC(=O)c2cccnc2)sc(C(=O)N(C)C)c1C | i | i | i | i | i | i | nt
COc1cc(C=NNc2nnc3c(n2)[nH]c2ccccc23)ccc1O | i | i | nt | nt | nt | nt | nt
O=C(OCC(F)(F)F)c1cccc(COc2ccc3ccccc3c2)c1 | i | i | i | i | 62.9 | i | 66.0
